CYP2C19 inh: blockers of cytochrome P450 2C19 activity – biochemical, luminescence, ADME assay, primary screen. P33261. CYP2C19 Supersomes, luciferin-H EGE luminescence, 30 min. inhibition, % at 5 µM. actives 21% (n = 96,000). AID 778, 2007;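 active = CYP2C19 inhibition above a set limit at 5 µM in the primary screen, cut at about 50% in these data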
Target sequence (P33261 whole entry, looked up): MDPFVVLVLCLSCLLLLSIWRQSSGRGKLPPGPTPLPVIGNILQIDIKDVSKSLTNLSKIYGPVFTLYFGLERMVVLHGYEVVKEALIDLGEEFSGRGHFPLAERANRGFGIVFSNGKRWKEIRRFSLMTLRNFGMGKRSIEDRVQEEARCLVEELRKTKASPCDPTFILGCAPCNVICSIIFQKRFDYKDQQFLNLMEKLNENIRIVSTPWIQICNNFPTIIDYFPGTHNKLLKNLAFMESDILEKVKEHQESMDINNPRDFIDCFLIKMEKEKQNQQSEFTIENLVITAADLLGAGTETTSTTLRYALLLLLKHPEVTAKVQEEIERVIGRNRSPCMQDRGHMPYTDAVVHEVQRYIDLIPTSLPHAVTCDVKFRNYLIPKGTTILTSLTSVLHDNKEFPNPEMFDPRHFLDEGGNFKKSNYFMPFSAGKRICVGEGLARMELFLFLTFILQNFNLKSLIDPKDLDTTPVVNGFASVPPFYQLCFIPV
sEH activator: soluble epoxide hydrolase activators, primary screen, biochemical, human sEH. actives 0.04% (n = 91,000). purified human sEH enzymatic activity, activator screen. Bifunctional epoxide hydrolase 2 (Homo sapiens), P34913. AID 717, 2007. activation, % at 2 µM; in the data active = activation above about 37%
CYP2C9 inh: blockers of cytochrome P450 2C9 activity – biochemical, luminescence, ADME assay, primary screen; P11712; CYP2C9 Supersomes, luciferin-H conversion; inhibition, % at 5 µM; actives 20% (n = 96,000);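 active = blocking of liver enzyme CYP2C9 beyond about 50% at 5 µM, limit read from the data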
sEH inhibitor: soluble epoxide hydrolase inhibitors, primary screen, biochemical, human sEH; Bifunctional epoxide hydrolase 2 (Homo sapiens), P34913; recombinant human sEH enzymatic activity assay; inhibition, % at 2 µM; actives 0.34% (n = 91,000); AID 707, 2007; in the data active = inhibition above about 80%
CYP2C19 activ: human CYP2C19 activators, primary screen, biochemical, luminescence. activation factor at 5 µM. Cytochrome P450 2C19 (Homo sapiens), P33261. 96,000 tested, under 10 active. AID 1025, 2008. recombinant CYP2C19, luciferin-H EGE luminescence; stronger effect = higher value; 0 = fully inhibited enzyme, 1 = untreated enzyme;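 active = activation factor of at least 2 at 5 µM in the primary screen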
CYP2C9 act: human CYP2C9 activators, primary screen, biochemical, luminescence; Cytochrome P450 2C9 (Homo sapiens), P11712; actives 1.4% (n = 96,000); activation factor at 5 µM; recombinant CYP2C9, luciferin-H conversion; stronger effect = higher value; factor 1 = untreated enzyme, 0 = blocked;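 active = activation factor of 2 or more for CYP2C9 at a 5 µM dose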
Each line names hits and unclear results; the compound was inactive in the other large screens. The list is not random: actives were taken first. Their share in the collection is about 27%.

Cc1ccc(CS(=O)(=O)CCC(=O)N2CCC3(CC2)OCCO3)cc1	none
Cc1ccc(S(=O)(=O)Cc2ccc(C(=O)N3CCC4(CC3)OCCO4)o2)cc1	CYP2C19 inh 62, CYP2C9 inh 70
O=C(Cc1ccccc1)N1CCN(CC2CC=CCC2)CC1 (stereo not given)	none
CC1CCC/C=C/C2CC(O)CC2C(O)/C=C/C(=O)O1 (stereo not given)	none
Cc1ccccc1Cc1c(C)nc2nc(SCC(=O)N3CCC4(CC3)OCCO4)nn2c1C	CYP2C9 inh 89
Cc1ccc(S(=O)(=O)N(C)CCCC(=O)N2CCN(c3ccccn3)CC2)cc1	CYP2C19 inh 52
CCOC(=O)C1=C(N)Oc2c(c(=O)oc3ccccc23)C12C(=O)N(C)c1ccccc12 (stereo not given)	none
CCN(c1ccc(C(O)(C(=O)OC)C(F)(F)F)cc1)S(=O)(=O)c1ccc(C)cc1 (stereo not given)	none
CCCC12CN3CC(CCC)(CN(C1)C3c1ccccn1)C2=O (stereo not given)	none
O=C(c1ccc2c(c1)ncn2C1CCCCC1)N1CCC2(CC1)OCCO2	none
COc1ccc(C(=O)CC2(CC(=O)c3ccc(OC)cc3)C(=O)N(C)C(=O)N(C)C2=O)cc1	none
O=C(NCc1ccc(C(=O)N2CCC3(CC2)OCCO3)cc1)c1cccc(Br)c1	none
CC(C)(C)N1Cc2ccccc2C1=N	none
O=C(Cn1ncc2c3ccccc3n(Cc3ccc(F)cc3)c2c1=O)N1CCC2(CC1)OCCO2	none (no result: CYP2C19 inh, CYP2C9 inh, CYP2C19 activ, CYP2C9 act)
CN1C(=O)N(C)C(=O)C2(Cc3c(ccc4ccccc34)N(C)C2)C1=O	CYP2C19 inh 66
CC[N+](C)(CC)CCCOC(=O)C(O)(c1ccccc1)C1CCCCC1 (stereo not given)	none (no result: CYP2C19 inh, CYP2C9 inh, CYP2C19 activ, CYP2C9 act)
CCOP(=O)(C#CC(C)(C)C)C1(O)CCCCC1 (stereo not given)	none (no result: sEH activator, sEH inhibitor)
O=P(C(c1c[nH]c2ccccc12)N1CCOCC1)(N1CCOCC1)N1CCOCC1 (stereo not given)	CYP2C9 inh 75
CCOC(=O)N(C)c1ccc(C(O)(C(=O)OC)C(F)(F)F)cc1 (stereo not given)	none (no result: CYP2C19 inh, CYP2C9 inh, CYP2C19 activ, CYP2C9 act)
CC(C)C12CN3CC(C(C)C)(CN(C1)C3c1cccnc1)C2=O (stereo not given)	none
O=C(Cc1ccccc1)N1CCN(Cc2cccnc2)CC1	CYP2C19 inh 76
COC(=O)C(O)(c1ccc(N(C)S(=O)(=O)c2ccccc2)cc1)C(F)(F)F (stereo not given)	CYP2C19 inh 92, CYP2C9 inh 88 (no result: sEH activator, sEH inhibitor)
CC(C)N1CCC2(CC1)NC(CO)(CO)CO2	none
O=c1[nH]c(=O)n(Cc2ccco2)c(O)c1C=NCCCn1ccnc1	none
COc1ccc(C(CC(=O)N2CCC3(CC2)OCCO3)NS(=O)(=O)c2ccc(C)cc2)cc1 (stereo not given)	none
CCOc1ccc(N=C2SCCCN2C)cc1	none (no result: CYP2C19 inh, CYP2C9 inh, CYP2C19 activ, CYP2C9 act)
Cc1cc(C)nc(-n2c(C)nc3cc(Cl)ccc3c2=O)c1	CYP2C9 inh 90
O=C(c1cc2c(s1)CCCCCC2)N1CCC2(CC1)OCCO2	CYP2C19 inh 97, CYP2C9 inh 73
Cc1ccc2c(c1)N(CCC(=O)N1CCC3(CC1)OCCO3)C(=O)CO2	CYP2C19 inh 95
CN1CSC(=S)N(C)C1	none
CC(C)(C)c1nc(NCc2ccc3c(c2)OCO3)c2nnn(Cc3ccccc3Cl)c2n1	none (no result: CYP2C19 inh, CYP2C9 inh, CYP2C19 activ, CYP2C9 act)
Cc1nc2cc(-c3ccccc3)nn2c(C)c1CCC(=O)N1CCC2(CC1)OCCO2	none (no result: sEH activator, sEH inhibitor)
COC(=O)C(O)(c1ccc(NC(=S)NC(=O)c2ccccc2)cc1)C(F)(F)F (stereo not given)	CYP2C9 inh 50
CCOC(=O)C(O)(c1ccc(N(CC)S(=O)(=O)c2ccc(C)cc2)cc1)C(F)(F)F (stereo not given)	CYP2C9 inh 69
Cc1cc(S(=O)(=O)NCC(C)C)ccc1OCC(=O)N1CCN(Cc2ccccc2)CC1	CYP2C19 inh 50, CYP2C9 inh 66
Cn1c(O)c(C(=N)COc2cccc(Cl)c2)c(=O)n(C)c1=O	none
CC(C)NS(=O)(=O)c1ccc(OCC(=O)N2CCN(Cc3ccc4c(c3)OCO4)CC2)c(Cl)c1	CYP2C19 inh 71
Cc1cc(S(=O)(=O)NC(C)C)ccc1OCC(=O)N1CCN(Cc2ccc3c(c2)OCO3)CC1	CYP2C19 inh 63, CYP2C9 inh 59
C=CCN1C(=O)C2(C(C(=O)OCC)=C(N)Oc3ccccc32)c2c1c1ccccc1oc2=O (stereo not given)	CYP2C9 inh 53
C#CCNc1ccncc1S(=O)(=O)NC(=O)NC(C)C	none (no result: CYP2C19 inh, CYP2C9 inh, CYP2C19 activ, CYP2C9 act)
Cc1cccc(C)c1NC1=NCCCCS1	none
CCOC(=O)N1CCC(NC(=O)CCc2nc(C3=CCN(C)CC3)no2)CC1	none
CN(C)c1ccc2c(c1)N=C(c1ccco1)OP2(=S)N1CCOCC1 (stereo not given)	none
O=C(CCn1c(=O)oc2ccccc21)N1CCC2(CC1)OCCO2	none
COC(=NC1CCCC1)C(O)c1c[nH]c2ccccc12 (stereo not given)	none (no result: CYP2C19 inh, CYP2C9 inh, CYP2C19 activ, CYP2C9 act)
Cc1ccc2c(c1)N(CCC(=O)N1CCC3(CC1)OCCO3)C(=O)C(C)O2 (stereo not given)	CYP2C19 inh 89
CCOP(=O)(OCC)C(NC(=O)c1ccc(Cl)cc1)=C(Cl)Cl	CYP2C19 inh 64
O=C1CC(N2CC=C(c3ccccc3)CC2)C(=O)N1c1ccc(F)cc1 (stereo not given)	CYP2C9 inh 62 (no result: sEH activator, sEH inhibitor)
O=C1CC(N2CCC(n3c(=O)[nH]c4ccccc43)CC2)C(=O)N1c1ccc(F)cc1 (stereo not given)	none
C=CCn1c(O)c(C=Nc2ccc(OC)cc2C)c(=O)[nH]c1=O	none
CCOc1cc(C=C2C(=O)NC(=O)NC2=O)ccc1OS(=O)(=O)c1ccccc1	CYP2C19 inh 54
O=C(C1CCN(S(=O)(=O)c2ccccc2)CC1)N1CCC2(CC1)OCCO2	none
C[C@H]1CCC[C@H](O)CCCCCc2cc(O)cc(O)c2C(=O)O1	CYP2C19 inh 81
COc1ccc2c(c1OC)C(=O)OC2c1c(O)n(Cc2ccc(F)cc2)c(=O)[nH]c1=O (stereo not given)	none (no result: sEH activator, sEH inhibitor)
Cc1ccc(Cc2c(C)nc3nc(SCC(=O)N4CCC5(CC4)OCCO5)nn3c2C)cc1	CYP2C19 inh 52, CYP2C9 inh 65
CCc1sc(C(=O)N2CCC3(CC2)OCCO3)cc1Br	CYP2C19 inh 96 (no result: sEH activator, sEH inhibitor)
CCOC(=O)c1c(C)n(Cc2ccco2)c2c1cc(O)c1ccccc12	CYP2C9 inh 82
CSCCC(N=Cc1c(O)n(-c2ccc(Cl)cc2)c(=O)[nH]c1=O)C(=O)OC(C)(C)C (stereo not given)	none
C[C@H]1CCC[C@@H](O)CCC/C=C/c2cc(O)cc(O)c2C(=O)O1	CYP2C19 inh 89, CYP2C9 inh 78
